Test results published in PubChem BioAssay (EPA / NIEHS).
Several values for one entry are separate records, joined by “and”; a condition that tells them apart may be missing. Equal values may be shown once. Inconclusive results are not listed. Some compounds were tested as several samples or in several runs, with calls that do not always agree. Activity calls are given as the source filed them. The calls were made as follows: active = hit-call score of the fitted dose curve at least 0.9, where 1 is the maximum; inconclusive = response in the unintended direction; inactive = score below 0.9.

Assay: CCTE_Mundy_HCI_Cortical_Synap_Neur_Matur_NeuronCount: CCTE's Synaptogenesis and Neurite Maturation Assay in rat cortical cells for Neuron Count, Mundy Lab (AID 2284242);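 as to AC50: hits reduce neuron count versus DMSO baseline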
Method: CCTE_Mundy_HCI_Cortical_Synap&Neurite_Matur is a multiplexed, cell-based-readout assay that uses rat primary cortical cells with measurements taken at 288.33 hours after chemical dosing in a microplate: 96-well plate.CCTE_Mundy_HCI_Cortical_Synap_Neur_Matur_NeuronCount is one of eight components of the CCTE_Mundy_HCI_Cortical_Synap&Neurite_Matur assay. It measures cell viability related to number of neurons using High Content Imaging of fluorescently labelled markers.[…] Using a type of morphology reporter, loss -of-signal activity can be used to understand developmental effects.
Cells are plated onto 96 well plates and allowed 2 hr for attachment to the substrate. At days in vitro (DIV) 5, Cytosine Arabinoside (AraC) is added to arrest glial cell growth. Chemicals are dosed and a media change is performed at DIV 7 of differentiation and is continued through DIV 12 when the experiment is terminated. Cells are fixed with […] and Hoechst Dye. Cells are stained using Millipore Mouse anti-MAP2MAB3418 (1:800) and Millipore Rabbit anti-Synaptophysinsc-1750 (1:250) primary antibodies and Alexa Fluor-488 goat anti-mouse and AlexaFluor-546 goat anti-rabbit secondary antibodies to label neuronal cell nuclei, synapses and neurites. A Cellomics ArrayScan VTi HCS Reader is used for automated image acquisition and analysis of neurite outgrowth.
In the case of `CCOP(=O)(NC(C)C)Oc1ccc(SC)c(C)c1` (centres undefined), the outcome is reported as “inactive”. In the case of `CC(C)N(C(=O)SCC(Cl)=C(Cl)Cl)C(C)C`, the AC50 is reported as 24.6 µM (active). With `COP(=O)(OC)C(O)C(Cl)(Cl)Cl` (centres undefined) the AC50 was 50 µM (active). With `COP(=O)(OC)OC(Br)C(Cl)(Cl)Br` (centres undefined) the AC50 was 26.1 µM (active) and the outcome was “inactive”. With `CON=C(C(=O)OC)c1ccccc1CON=C(C)c1cccc(C(F)(F)F)c1` the AC50 was 0.293 µM (active). With `CCOP(=S)(OCC)Oc1cc(C)nc(C(C)C)n1` the outcome was “inactive”. For `CN(C)[C@@H]1C(=O)C(C(N)=O)=C(O)[C@@]2(O)C(=O)C3=C(O)c4c(O)cccc4[C@@](C)(O)[C@H]3[C@H](O)[C@@H]12`, the AC50 was 86.1 µM (active). In the case of `CCOP(=S)(OCC)OC(Cl)C(Cl)(Cl)Cl` (centres undefined), the outcome is reported as “inactive” and the AC50 is reported as 21.8 µM (active). With `CN1COCN(Cc2cnc(Cl)s2)C1=N[N+](=O)[O-]` the outcome was “inactive”. For `CCCCSP(=O)(SCCCC)SCCCC`, the AC50 was 86 µM (active) and 24.4 µM (active). For `CCOP(=S)(Oc1cnc(C(C)(C)C)nc1)OC(C)C` (centres undefined), the AC50 was 20.1 µM (active) and the outcome was “inactive”. With `O=[N+]([O-])c1cc(C(F)(F)F)c(Cl)c([N+](=O)[O-])c1Nc1ncc(C(F)(F)F)cc1Cl` the AC50 was 0.717 µM (active). In the case of `COP(=O)(NC(C)=O)SC` (centres undefined), the outcome is reported as “inactive”. In the case of `CCOP(=S)(OCC)Oc1ccc2c(C)c(Cl)c(=O)oc2c1`, the outcome is reported as “inactive”. For `CCCSP(=O)(OCC)Oc1ccc(Br)cc1Cl` (centres undefined), the outcome was “inactive”. With `CC[C@H](C)[C@H]1O[C@]2(C=C[C@@H]1C)C[C@@H]1C[C@@H](C/C=C(\C)[C@@H](O[C@H]3C[C@H](OC)[C@@H](O[C@H]4C[C@H](OC)[C@@H](NC)[C@H](C)O4)[C@H](C)O3)[C@@H](C)/C=C/C=C3\CO[C@@H]4[C@H](O)C(C)=C[C@@H](C(=O)O1)[C@]34O)O2` the AC50 was 672 nM (active) and 1.14 µM (active). For `CCCSP(=O)(OCC)SCCC`, the outcome was “inactive” and the AC50 was 3.79 µM (active). In the case of `CCOP(=S)(OCC)SCCSCC`, the outcome is reported as “inactive”. For `CCOP(=S)(OCC)Oc1ccc([N+](=O)[O-])cc1`, the outcome was “inactive”. For `S=C1NCCN1`, the outcome was “inactive”.
